Values joined by “and” are separate entries in the source; they are usually repeats but may differ in a detail not shown here. Equal entries are not always repeated. Compounds without any hit were thinned out: in the full panel of roughly 79,000, 15% have a hit. Some compounds were tested as several samples or in several runs, with calls that do not always agree. Active and inactive are the calls of the source. Cut-off read from the data, not from the text of the source: active = growth inhibition above about 70%; inactive = the rest.
Columns and labels:
[1] = NCI Yeast Anticancer Drug Screen. Data for the rad52 strain (AID 147);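 note: 0% = growth of vehicle-treated control cultures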; conditions: S. cerevisiae rad52 mutant growth inhibition, stronger effect = higher value
Method in brief: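 Growth of repair-deficient yeast cells was compared between compound-treated and vehicle-treated cultures to give percent inhibition.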

[2] = NCI Yeast Anticancer Drug Screen. Data for the wt1 strain (AID 149);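 note: 0% = growth of vehicle-treated wt1 cultures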; conditions: S. cerevisiae wt1 strain (SPY 50644) growth inhibition, stronger effect = higher value
Method in brief: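 Yeast wt1 strain exposed to compounds; growth inhibition measured relative to vehicle-treated controls.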

[3] = NCI Yeast Anticancer Drug Screen. Data for the rad50EPP+ strain (AID 151);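 note: 0% = growth of vehicle-treated control cultures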; conditions: S. cerevisiae rad50 mutant strain, stronger effect = higher value
Method in brief: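 Measured: growth inhibition of rad50EPP+ yeast. Reference: vehicle-treated controls. Screen uses strains with defined genetic alterations in DNA damage repair or cell cycle control.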

[4] = NCI Yeast Anticancer Drug Screen. Data for the mgt1 strain (AID 153); conditions: S. cerevisiae mgt1 mutant growth inhibition, stronger effect = higher value
Method in brief: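 Compounds were applied to mgt1 mutant yeast, and growth was then compared against vehicle-treated control cultures to give percent inhibition.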

[5] = NCI Yeast Anticancer Drug Screen. Data for the rad50 strain (AID 155);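 note: 0% = growth of vehicle-only cultures of the same strain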; conditions: S. cerevisiae rad50 strain growth inhibition, stronger effect = higher value
Method in brief: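 Yeast carrying a defined DNA repair defect were exposed to test compounds, and growth was compared with vehicle-treated controls to give percent inhibition.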

[6] = NCI Yeast Anticancer Drug Screen. Data for the mec2-1 strain (AID 157); conditions: S. cerevisiae mec2-1 strain, stronger effect = higher value
Method in brief: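 Compounds were applied to mec2-1 yeast cells. Their growth was then compared with that of vehicle-treated cultures to give growth inhibition.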

[7] = NCI Yeast Anticancer Drug Screen. Data for the sgs1 mgt1 strain (AID 161);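 note: 0% = growth of cultures given vehicle only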; conditions: S. cerevisiae sgs1 mgt1 strain, stronger effect = higher value
Method in brief: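 Compounds are added to genetically altered yeast, and growth is compared with cultures given vehicle alone to give percent inhibition.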

[8] = NCI Yeast Anticancer Drug Screen. Data for the CLN2oe strain (AID 163);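 note: 0% = growth of vehicle-only control cultures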; conditions: S. cerevisiae CLN2oe strain, stronger effect = higher value
Method in brief: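 Cells of an engineered yeast line with disturbed cell-cycle regulation are treated with compound. Inhibition of growth is then calculated relative to the vehicle-treated reference.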

[9] = NCI Yeast Anticancer Drug Screen. Data for the cln2 rad14 strain (AID 165);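 note: 0% = growth equal to vehicle treated cultures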; conditions: S. cerevisiae cln2 rad14 strain, stronger effect = higher value
Method in brief: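 Strain: cln2 rad14 yeast, altered in cell cycle control and DNA damage repair. Read-out: growth inhibition vs vehicle.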

[10] = NCI Yeast Anticancer Drug Screen. Data for the bub3 strain (AID 167); conditions: S. cerevisiae bub3 mutant strain, stronger effect = higher value
Method in brief: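 Compounds were applied to a genetically altered yeast strain carrying a cell-cycle control defect. Growth inhibition was scored against vehicle-treated controls.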

[11] = NCI Yeast Anticancer Drug Screen. Data for the wt2 strain (AID 169);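 note: 0% = growth of vehicle-treated yeast cultures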; conditions: S. cerevisiae wt2 strain growth inhibition, stronger effect = higher value
Method in brief: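 Growth of compound-treated yeast is measured and expressed as inhibition relative to vehicle-only controls.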

[12] = NCI Yeast Anticancer Drug Screen. Data for the mlh1 strain (AID 171);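 note: 0% = growth of vehicle-treated control cultures of the same strain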; conditions: S. cerevisiae mlh1 strain growth inhibition, stronger effect = higher value
Method in brief: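 Test agents were incubated with yeast bearing a defined DNA damage repair or cell cycle control alteration; values are growth inhibition normalised to vehicle-treated cultures.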

[13] = NCI Yeast Anticancer Drug Screen. Data for the sgs1 strain (AID 173);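 note: 0% = growth of vehicle-only control cultures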; conditions: S. cerevisiae sgs1 mutant, stronger effect = higher value
Method in brief: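 Strain with an altered DNA repair or cell cycle pathway exposed to compound. Growth then measured. Value = inhibition versus vehicle control.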

[14] = NCI Yeast Anticancer Drug Screen. Data for the mlh1 rad18 strain (AID 175); conditions: S. cerevisiae mlh1 rad18 strain growth inhibition, stronger effect = higher value
Method in brief: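 A repair-deficient yeast strain is exposed to test compound, and growth is scored relative to vehicle-treated controls.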

[15] = NCI Yeast Anticancer Drug Screen. Data for the rad18 strain (AID 177); conditions: S. cerevisiae rad18 mutant growth inhibition, stronger effect = higher value
Method in brief: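 DNA-repair-defective yeast; compound treatment; growth inhibition scored against vehicle.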

[16] = NCI Yeast Anticancer Drug Screen. Data for the rad14 strain (AID 159);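 note: 0% = growth of vehicle-treated control cultures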; conditions: S. cerevisiae rad14 strain growth inhibition, stronger effect = higher value
Method in brief: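 Yeast cells carrying a defined DNA-repair defect were exposed to compounds, and growth inhibition was calculated relative to vehicle-treated control cultures.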

[17] = at 5.0 µM (retest, dose inferred, filed as 0.5)
[18] = at 50.0 µM (retest, dose inferred, filed as 5.0)

Measured: growth inhibition

Cc1sc2ccc3ccccc3c2[n+]1C
active: [1]; at 100.0 µM 94% | [2]; at 100.0 µM 94% | [4]; at 100.0 µM 79% | [5]; at 50.0 µM 82.6% and 95.2% | [5]; at 100.0 µM 83% | [6]; at 50.0 µM 85.8% and 91.7% | [6]; at 100.0 µM 93% | [7]; at 50.0 µM 89.2% and 97.3% | [8]; at 100.0 µM 92% | [9]; at 50.0 µM 87.2% and 77.2% | [10]; at 50.0 µM 86.6% and 89.3% | [10]; at 100.0 µM 96% | [11]; at 100.0 µM 94% | [13]; at 100.0 µM 91% | [14]; at 50.0 µM 86.7% and 96.7% | [15]; at 100.0 µM 87%
77% (active) and -4% (inactive): [5]; [18]
inactive: [1]; at 1.2 µM -3% | [1]; at 3.7 µM -14% | [1]; at 11.0 µM -17% | [1]; at 33.0 µM 3% | [2]; at 1.2 µM -21% | [2]; at 3.7 µM -19% | [2]; at 11.0 µM -24% | [2]; at 33.0 µM -8% | [3]; at 1.2 µM -23% | [3]; at 3.7 µM -10% | [3]; at 11.0 µM -40% | [3]; at 33.0 µM -25% | [3]; at 100.0 µM 10% | [4]; at 1.2 µM -9% | [4]; at 3.7 µM -12% | [4]; at 11.0 µM -17% | [4]; at 33.0 µM 13% | [5]; at 1.2 µM 7% | [5]; at 3.7 µM 27% | [5]; [17] 44% and -15% | [5]; at 11.0 µM 12% | [5]; at 33.0 µM 15% | [6]; at 1.2 µM -31% | [6]; at 3.7 µM -36% | [6]; [17] 49% and -26% | [6]; at 11.0 µM -17% | [6]; at 33.0 µM -11% | [6]; [18] 61% and -2% | [7]; [17] -14% and -11% | [7]; [18] 20% and 4% | [8]; at 1.2 µM -16% | [8]; at 3.7 µM -64% | [8]; at 11.0 µM -39% | [8]; at 33.0 µM -19% | [9]; [17] 47% and -10% | [9]; [18] 32% and 15% | [10]; at 1.2 µM -2% | [10]; at 3.7 µM -15% | [10]; [17] 23% and -18% | [10]; at 11.0 µM -28% | [10]; at 33.0 µM 14% | [10]; [18] 44% and 36% | [11]; at 1.2 µM -11% | [11]; at 3.7 µM 2% | [11]; at 11.0 µM -12% | [11]; at 33.0 µM 8% | [12]; at 1.2 µM -67% | [12]; at 3.7 µM -62% | [12]; at 11.0 µM -70% | [12]; at 33.0 µM -41% | [12]; at 100.0 µM 41% | [13]; at 1.2 µM 3% | [13]; at 3.7 µM 2% | [13]; at 11.0 µM 1% | [13]; at 33.0 µM 19% | [14]; [17] 32% and -17% | [14]; [18] 46% and 8% | [15]; at 1.2 µM 0% | [15]; at 3.7 µM 4% | [15]; at 11.0 µM 2% | [15]; at 33.0 µM -1%

CCCCCCCCCCCC(O)S(=O)(=O)O (stereo not drawn)
active: [4]; at 100.0 µM 70% | [6]; at 100.0 µM 74% | [16]; at 100.0 µM 95% | [11]; at 100.0 µM 98% | [12]; at 100.0 µM 94% | [13]; at 100.0 µM 96% | [15]; at 100.0 µM 90%
inactive: [1]; at 1.2 µM 0% | [1]; at 3.7 µM 0% | [1]; at 11.0 µM -3% | [1]; at 33.0 µM 2% | [1]; at 100.0 µM 55% | [2]; at 1.2 µM -2% | [2]; at 3.7 µM -1% | [2]; at 11.0 µM -4% | [2]; at 33.0 µM 1% | [2]; at 100.0 µM 15% | [3]; at 1.2 µM 7% | [3]; at 3.7 µM 3% | [3]; at 11.0 µM 7% | [3]; at 33.0 µM 15% | [3]; at 100.0 µM 58% | [4]; at 1.2 µM -3% | [4]; at 3.7 µM 0% | [4]; at 11.0 µM -2% | [4]; at 33.0 µM -1% | [5]; at 1.2 µM 4% | [5]; at 3.7 µM 3% | [5]; [17] -13% | [5]; at 11.0 µM -2% | [5]; at 33.0 µM 2% | [5]; [18] 20% | [5]; at 50.0 µM -3.6% | [5]; at 100.0 µM 50% | [6]; at 1.2 µM -1% | [6]; at 3.7 µM 0% | [6]; [17] -17% | [6]; at 11.0 µM -2% | [6]; at 33.0 µM -1% | [6]; [18] -23% | [6]; at 50.0 µM 37.9% | [16]; at 1.2 µM 3% | [16]; at 3.7 µM 4% | [16]; at 11.0 µM 2% | [16]; at 33.0 µM 10% | [9]; [17] -5% | [9]; [18] 6% | [9]; at 50.0 µM -14.4% | [10]; at 1.2 µM 1% | [10]; at 3.7 µM -1% | [10]; [17] 0% | [10]; at 11.0 µM -2% | [10]; at 33.0 µM 0% | [10]; [18] 59% | [10]; at 50.0 µM 7.55% | [10]; at 100.0 µM 12% | [11]; at 1.2 µM -4% | [11]; at 3.7 µM -9% | [11]; at 11.0 µM -7% | [11]; at 33.0 µM -11% | [12]; at 1.2 µM 0% | [12]; at 3.7 µM 0% | [12]; at 11.0 µM -2% | [12]; at 33.0 µM 3% | [13]; at 1.2 µM 1% | [13]; at 3.7 µM -2% | [13]; at 11.0 µM -12% | [13]; at 33.0 µM 6% | [14]; [17] 7% | [14]; [18] 39% | [14]; at 50.0 µM 17.4% | [15]; at 1.2 µM 1% | [15]; at 3.7 µM 1% | [15]; at 11.0 µM -2% | [15]; at 33.0 µM -1%

Cc1cc2cc3cc(C)c(N)cc3nc2cc1N
active: [1]; at 33.0 µM 77% | [1]; at 100.0 µM 96% | [2]; at 100.0 µM 89% | [3]; at 33.0 µM 71% | [3]; at 100.0 µM 84% | [4]; at 100.0 µM 94% | [5]; [17] 94% | [5]; at 33.0 µM 86% | [5]; [18] 99% | [5]; at 50.0 µM 81.8% | [5]; at 100.0 µM 96%
inactive: [1]; at 1.2 µM -6% | [1]; at 3.7 µM -1% | [1]; at 11.0 µM -7% | [2]; at 1.2 µM -18% | [2]; at 3.7 µM -8% | [2]; at 11.0 µM -6% | [2]; at 33.0 µM 56% | [3]; at 1.2 µM -10% | [3]; at 3.7 µM 20% | [3]; at 11.0 µM 37% | [4]; at 1.2 µM -61% | [4]; at 3.7 µM -60% | [4]; at 11.0 µM -28% | [4]; at 33.0 µM 68% | [5]; at 1.2 µM -9% | [5]; at 3.7 µM -18% | [5]; at 11.0 µM 27% | [6]; at 1.2 µM -18% | [6]; at 3.7 µM -5%
